# Measured values taken from PubChem BioAssay (NCI).
# Compounds without any hit were thinned out: in the full panel of roughly 79,000, 15% have a hit. A number with no mark means an inactive call. Calls of active or inactive are those of the source. Cut-off read from the data, not from the text of the source: active = growth inhibition above about 70%; inactive = the rest.
# What was measured:
# [1] = NCI Yeast Anticancer Drug Screen. Data for the rad50 strain (AID 155);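 note: 0% = growth of vehicle-only cultures of the same strain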; details: S. cerevisiae rad50 strain growth inhibition, stronger effect = higher value
# Summary of the method: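 A DNA repair-deficient yeast mutant serves as the test organism; compound-induced growth inhibition is calculated against vehicle-treated cells.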
# [2] = NCI Yeast Anticancer Drug Screen. Data for the mec2-1 strain (AID 157); details: S. cerevisiae mec2-1 strain, stronger effect = higher value
# Summary of the method: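 Test agents were screened against the mec2-1 yeast strain, with defined DNA repair or cell cycle alteration. Growth was scored as inhibition against vehicle-only controls.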
# [3] = NCI Yeast Anticancer Drug Screen. Data for the sgs1 mgt1 strain (AID 161);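 note: 0% = growth of cultures given vehicle only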; details: S. cerevisiae sgs1 mgt1 strain, stronger effect = higher value
# Summary of the method: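 Test agents were incubated with a DNA-repair-mutant yeast strain. Growth was then read and compared against vehicle-treated controls.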
# [4] = NCI Yeast Anticancer Drug Screen. Data for the cln2 rad14 strain (AID 165);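 note: 0% = growth equal to vehicle treated cultures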; details: S. cerevisiae cln2 rad14 strain, stronger effect = higher value
# Summary of the method: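 Growth of compound-exposed yeast (cln2 rad14 genotype) measured and expressed as inhibition relative to vehicle.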
# [5] = NCI Yeast Anticancer Drug Screen. Data for the bub3 strain (AID 167); details: S. cerevisiae bub3 mutant strain, stronger effect = higher value
# Summary of the method: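 Inhibition values come from growth of compound-treated mutant yeast normalised to vehicle-treated controls.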
# [6] = NCI Yeast Anticancer Drug Screen. Data for the mlh1 rad18 strain (AID 175); details: S. cerevisiae mlh1 rad18 strain growth inhibition, stronger effect = higher value
# Summary of the method: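 In this whole-cell yeast screen, a strain with altered DNA damage repair is challenged with compound, and its growth is measured against matched vehicle-treated controls.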
# [7] = at 5.0 µM (retest, dose inferred, filed as 0.5)
# [8] = at 50.0 µM (retest, dose inferred, filed as 5.0)
SMILES,"growth inhibition [1, 7]","growth inhibition [1, 8]",growth inhibition ([1]; at 50.0 µM),"growth inhibition [2, 7]","growth inhibition [2, 8]",growth inhibition ([2]; at 50.0 µM),"growth inhibition [3, 7]","growth inhibition [3, 8]",growth inhibition ([3]; at 50.0 µM),"growth inhibition [4, 7]","growth inhibition [4, 8]",growth inhibition ([4]; at 50.0 µM),"growth inhibition [5, 7]","growth inhibition [5, 8]",growth inhibition ([5]; at 50.0 µM),"growth inhibition [6, 7]","growth inhibition [6, 8]",growth inhibition ([6]; at 50.0 µM)
O=Nc1c(NO)c2ccccc2c2ccccc12,5%,96% (active),99.1% (active),-2%,91% (active),96.2% (active),-8%,93% (active),97.8% (active),2%,82% (active),85.8% (active),-9%,95% (active),98.2% (active),20%,95% (active),98.2% (active)
CCc1ccc(/C=C/C(=O)C2CN(CC)CCC2(O)/C=C/c2ccc(CC)cc2)cc1 (configuration not stated),4%,99% (active),91.5% (active),2%,99% (active),92.8% (active),2%,99% (active),92% (active),4%,99% (active),89.8% (active),8%,98% (active),91.2% (active),13%,99% (active),91.5% (active)
Cc1cc(C[P+](c2ccccc2)(c2ccccc2)c2ccccc2)c(C)cc1C[P+](c1ccccc1)(c1ccccc1)c1ccccc1,4%,66%,95.1% (active),-9%,49%,96.7% (active),1%,61%,91.6% (active),3%,32%,82.5% (active),3%,66%,92.1% (active),1%,86% (active),94.5% (active)
Cc1ccc(N2C(=O)CSC2=S)cc1Br,7%,46%,95.1% (active),3%,11%,93% (active),4%,49%,94.9% (active),-1%,-11%,31.9%,-2%,24%,77.5% (active),3%,64%,95.2% (active)
CN(C)CCC(=O)c1ccco1,6%,85% (active),86.1% (active),13%,93% (active),94% (active),25%,87% (active),93.3% (active),10%,89% (active),93.5% (active),-3%,39%,70.2% (active),13%,92% (active),95.3% (active)
CC1=C(C(=O)Nc2ccc([N+](=O)[O-])cc2)C(c2ccccc2F)C(C(=O)Nc2ccc([N+](=O)[O-])cc2)=C(C)N1,19%,19%,56.4%,5%,5%,74.3% (active),2%,2%,52%,6%,6%,64%,-1%,-1%,60%,-2%,-2%,28.1%
CC(=O)OCC1OC(OC2CCCc3c(O)c4c(c(O)c32)C(=O)c2ccccc2C4=O)C(OC(C)=O)C(OC(C)=O)C1OC(C)=O (configuration not stated),32%,96% (active),97.6% (active),-8%,98% (active),99.5% (active),16%,98% (active),98.8% (active),2%,96% (active),28.9%,16%,98% (active),99.2% (active),19%,97% (active),82.1% (active)
Cc1ccc2ccc3ccc(C)nc3c2n1,94% (active),93% (active),95.1% (active),92% (active),94% (active),96.3% (active),93% (active),96% (active),96.5% (active),91% (active),89% (active),94.3% (active),96% (active),94% (active),97% (active),94% (active),94% (active),95.8% (active)
CCOC(=O)/C(=C/c1ccccc1Br)P(=O)(OCC)OCC,7%,39%,71.2% (active),-6%,60%,35.8%,-12%,38%,41.9%,18%,53%,33.5%,-2%,85% (active),61.3%,-18%,74% (active),30%
N#C/C(=C\c1ccc(Cl)cc1Cl)C(N)=S,-3%,78% (active),94.7% (active),-4%,88% (active),95.2% (active),-2%,93% (active),98.5% (active),-12%,82% (active),86.8% (active),-9%,79% (active),89.1% (active),-11%,93% (active),95.7% (active)
O=C1c2ccccc2-c2nnc3c(c21)Cc1ccccc1C3,-4%,38%,50.9%,-21%,16%,43%,-7%,1%,17.1%,-8%,27%,40.5%,9%,26%,67.5%,-6%,37%,71% (active)
CC(C)(C)C(=O)CC(Cc1nccc2ccccc12)c1ccco1 (configuration not stated),-3%,94% (active),98.7% (active),-5%,96% (active),99.2% (active),-3%,97% (active),98.7% (active),2%,94% (active),98% (active),-1%,94% (active),99.2% (active),-8%,97% (active),98.9% (active)
Nc1ccc2c(S(=O)(=O)O)cc(S(=O)(=O)O)cc2c1,3%,0%,-21.6%,2%,-1%,-6.25%,0%,-2%,-10.4%,3%,2%,61.4%,2%,-2%,6.3%,1%,-1%,-31.4%
O=c1[nH][nH]c(=O)c2c1nc(SCc1ccccc1)n2Cc1ccccc1,-3%,-4%,8.05%,-3%,5%,-10.9%,-1%,2%,1.25%,-3%,-4%,75.8% (active),-6%,-4%,2.3%,-2%,7%,9.45%
Cc1ccc2c(c1)C1C(CC2)C2C(=O)OC(=O)C2C2CCc3ccc(C)cc3C21 (configuration not stated),35%,97% (active),35.4%,21%,98% (active),14.3%,6%,99% (active),1.35%,20%,90% (active),0.4%,19%,97% (active),10.3%,29%,98% (active),38.4%
O=C(c1ccccc1)N1CCCCC1,-1%,33%,81.5% (active),0%,5%,-1.55%,-2%,3%,23.9%,2%,3%,48%,-2%,3%,15.5%,0%,6%,47%
O=C1CCCCC1Sc1ccc(Cl)cc1 (configuration not stated),1%,94% (active),91.2% (active),2%,95% (active),91.1% (active),2%,87% (active),96.3% (active),-4%,76% (active),76.1% (active),3%,96% (active),85.2% (active),2%,94% (active),87.5% (active)
CCN(CC)CCCCCCNc1cc(C)cc2cccnc12,7%,59%,65.9%,7%,61%,19.9%,20%,81% (active),74% (active),9%,52%,72.8% (active),14%,76% (active),18.9%,10%,74% (active),59.6%
O=C(CBr)c1cccc(OC(=O)c2ccccc2)c1,91% (active),99% (active),44.2%,91% (active),98% (active),26.1%,100% (active),99% (active),68%,88% (active),99% (active),29.9%,99% (active),99% (active),56.2%,90% (active),99% (active),16.1%
